The panel holds about 83,000 compounds, 20% with a hit somewhere; the sample as a whole holds those more often.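 96-well plates, one dose, 48 hours. Percent growth reported; active if below 10.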 Calls of active or inactive are those of the source.
Legend:
Assay in all cases: NCI-60 one-dose screen, 48 h (100 = growth as untreated, 0 = no growth, -100 = all killed)
HCT-15 colon = settings: 10 µM unless noted
SNB-75 CNS = settings: 10 µM
SNB-19 CNS = settings: 10 µM unless noted
U251 CNS = settings: 10 µM unless noted
PC-3 prostate = settings: 10 µM unless noted
SK-MEL-5 melanoma = settings: 10 µM unless noted
UACC-62 melanoma = settings: 10 µM unless noted
LOX IMVI melanoma = settings: 10 µM unless noted
SK-MEL-28 melanoma = settings: 10 µM unless noted
SK-MEL-2 melanoma = settings: 10 µM unless noted
EKVX NSCLC = settings: 10 µM unless noted
SN12C renal = settings: 10 µM unless noted
UO-31 renal = settings: 10 µM unless noted
TK-10 renal = settings: 10 µM unless noted
ACHN renal = settings: 10 µM unless noted
CAKI-1 renal = settings: 10 µM unless noted
A498 renal = settings: 10 µM unless noted
CCRF-CEM leukemia = settings: 10 µM unless noted
MOLT-4 leukemia = settings: 10 µM unless noted
HT29 colon = settings: 10 µM unless noted

Measured: growth

O=c1[nH]c(-c2ccccc2)nc(CN2CCCCC2)c1O
inactive: HCT-15 colon 113% | SNB-75 CNS 96.3% | SNB-19 CNS 97.3% | U251 CNS 103% | PC-3 prostate 105% | SK-MEL-5 melanoma 111% | UACC-62 melanoma 98.6% | LOX IMVI melanoma 97.4% | SK-MEL-28 melanoma 111% | SK-MEL-2 melanoma 111% | EKVX NSCLC 112% | SN12C renal 93.9% | UO-31 renal 95.1% | TK-10 renal 108% | ACHN renal 106% | CAKI-1 renal 91.5% | A498 renal 111% | CCRF-CEM leukemia 96.8% | MOLT-4 leukemia 120%

COc1ccc(-c2ccc(-c3ccc(C(=N)N)cn3)s2)cc1OC
inactive: HCT-15 colon 99.8% | HT29 colon 65.5% | U251 CNS 88.3% | PC-3 prostate 93.5% | SK-MEL-5 melanoma 88.7% | UACC-62 melanoma 98.1% | SK-MEL-28 melanoma 98% | SK-MEL-2 melanoma 109% | EKVX NSCLC 89.1% | SN12C renal 90.6% | UO-31 renal 85.7% | TK-10 renal 128% | ACHN renal 93.8% | CAKI-1 renal 110% | A498 renal 78.5% | CCRF-CEM leukemia 97.6%

O=C(CCl)N(C1CCCCC1)C1CCCCC1
inactive: HCT-15 colon 98.4% | SNB-75 CNS 95.7% | SNB-19 CNS 109% | U251 CNS 104% | PC-3 prostate 93.7% | SK-MEL-5 melanoma 93.3% | UACC-62 melanoma 102% | SK-MEL-28 melanoma 104% | SK-MEL-2 melanoma 108% | EKVX NSCLC 104% | SN12C renal 107% | UO-31 renal 98.3% | TK-10 renal 104% | ACHN renal 109% | CAKI-1 renal 98.7% | A498 renal 91.7% | CCRF-CEM leukemia 42.6% | MOLT-4 leukemia 110%
active: LOX IMVI melanoma -3.14%

COc1cccc(/C=C2\Oc3cc(OCCCN4CCCC4)ccc3C2=O)c1
active: CCRF-CEM leukemia 1.85%
inactive: HCT-15 colon 19.3% | HT29 colon 17.8% | U251 CNS 75.6% | PC-3 prostate 69% | UACC-62 melanoma 96.7% | LOX IMVI melanoma 20.6% | SK-MEL-28 melanoma 100% | SK-MEL-2 melanoma 107% | EKVX NSCLC 85.3% | SN12C renal 85.2% | UO-31 renal 58.2% | TK-10 renal 93.3% | ACHN renal 93% | CAKI-1 renal 85.5% | MOLT-4 leukemia 59.5%

Nc1cc2c([nH]c[n+]2CC#CCCl)c(SCC#CCCl)n1
active: HCT-15 colon -43.3% | HT29 colon -50.3% | U251 CNS -64.8% | PC-3 prostate -20.3% | SK-MEL-5 melanoma -93.3% | UACC-62 melanoma -91.5% | LOX IMVI melanoma -91% | SK-MEL-2 melanoma -30% | SN12C renal -10.9% | TK-10 renal -4.18% | ACHN renal -34.7% | CAKI-1 renal 6.37% | A498 renal -52.1% | CCRF-CEM leukemia 8.89% | MOLT-4 leukemia -1.5%

O=C(O)COc1ccc(-c2cssc2=S)cc1
inactive: HCT-15 colon 99.4% | HT29 colon 87.5% | U251 CNS 98.2% | PC-3 prostate 104% | SK-MEL-5 melanoma 100% | UACC-62 melanoma 107% | LOX IMVI melanoma 96.6% | SK-MEL-28 melanoma 108% | SK-MEL-2 melanoma 90.8% | SN12C renal 103% | TK-10 renal 93.9% | ACHN renal 103% | CAKI-1 renal 104% | A498 renal 88.2% | CCRF-CEM leukemia 90.3% | MOLT-4 leukemia 102%

CCCCCCCCCCCC(=O)NCCC[N+](C)(C)CC(=O)[O-]
inactive: HCT-15 colon 100% | SNB-75 CNS 93.4% | SNB-19 CNS 88.3% | U251 CNS 72.2% | PC-3 prostate 31.8% | SK-MEL-5 melanoma 95.6% | UACC-62 melanoma 78% | LOX IMVI melanoma 79.8% | SK-MEL-28 melanoma 99% | SK-MEL-2 melanoma 96.3% | EKVX NSCLC 103% | SN12C renal 103% | UO-31 renal 97.6% | TK-10 renal 76.6% | ACHN renal 109% | CAKI-1 renal 95.8% | A498 renal 91% | CCRF-CEM leukemia 89.5% | MOLT-4 leukemia 78.6%

COc1cc(-c2nc(N=Nc3c(O)[nH]c4ccc(Br)cc34)[nH]c(=O)c2C#N)cc(OC)c1OC
inactive: HCT-15 colon 98.6% | HT29 colon 106% | U251 CNS 99.7% | PC-3 prostate 98.8% | UACC-62 melanoma 96.1% | SK-MEL-28 melanoma 111% | SK-MEL-2 melanoma 102% | EKVX NSCLC 100% | SN12C renal 97.4% | UO-31 renal 90% | TK-10 renal 111% | ACHN renal 101% | CAKI-1 renal 91.1% | CCRF-CEM leukemia 94.5% | MOLT-4 leukemia 96.2%

CN(C)c1nc2c(N)ncnc2n1C1OC(CO)C(O)C1O (stereo not given)
inactive: HCT-15 colon 104% | SNB-75 CNS 111% | SNB-19 CNS 107% | U251 CNS 110% | PC-3 prostate 94.2% | SK-MEL-5 melanoma 108% | UACC-62 melanoma 99.1% | LOX IMVI melanoma 104% | SK-MEL-28 melanoma 122% | SK-MEL-2 melanoma 99.4% | EKVX NSCLC 112% | SN12C renal 104% | UO-31 renal 79.5% | TK-10 renal 107% | ACHN renal 99.4% | CAKI-1 renal 99.3% | A498 renal 114% | CCRF-CEM leukemia 105% | MOLT-4 leukemia 111%

COc1ccc2c(c1)[nH]c(=O)c1c3cc(OC)ccc3cn21
inactive: SNB-75 CNS 74.8% | SNB-19 CNS 25.8% | UACC-62 melanoma 41.9% | SK-MEL-28 melanoma 62.3% | SK-MEL-2 melanoma 71.7% | EKVX NSCLC 48.7% | SN12C renal 32.7% | UO-31 renal 28.6% | TK-10 renal 48.7% | ACHN renal 19.1% | CAKI-1 renal 41.3% | A498 renal 51.7% | MOLT-4 leukemia 26.2%
active: HCT-15 colon 4.49% | U251 CNS -47.6% | PC-3 prostate 0.628% | SK-MEL-5 melanoma 5.31% | LOX IMVI melanoma -76.9% | CCRF-CEM leukemia -58.8%

COc1ccc(Nc2nc(N)nc3c2CCN(Cc2ccc(OC)cc2OC)C3=O)cc1
inactive: HCT-15 colon 91% | SNB-75 CNS 85.7% | SNB-19 CNS 72.2% | U251 CNS 75.4% | PC-3 prostate 90% | SK-MEL-5 melanoma 80.7% | UACC-62 melanoma 68% | LOX IMVI melanoma 71.9% | SK-MEL-28 melanoma 90% | SK-MEL-2 melanoma 93.7% | EKVX NSCLC 81.5% | SN12C renal 70.7% | UO-31 renal 60.3% | TK-10 renal 84.8% | ACHN renal 80.7% | CAKI-1 renal 92.9% | A498 renal 76.8% | CCRF-CEM leukemia 86.1% | MOLT-4 leukemia 80.7%

O=S(=O)(CC(O)(c1ccccc1)c1ccccc1)CC(O)(c1ccccc1)c1ccccc1
inactive: HCT-15 colon 96.4% | SNB-75 CNS 58.4% | SNB-19 CNS 83.2% | U251 CNS 70.7% | PC-3 prostate 80.4% | SK-MEL-5 melanoma 88.6% | UACC-62 melanoma 93.7% | LOX IMVI melanoma 76% | SK-MEL-28 melanoma 86% | SK-MEL-2 melanoma 109% | EKVX NSCLC 73.8% | SN12C renal 90.1% | UO-31 renal 92.9% | TK-10 renal 107% | ACHN renal 78.1% | A498 renal 98.7% | CCRF-CEM leukemia 64.8% | MOLT-4 leukemia 96.7%

COC(=O)C1CCCN1C(=O)[C@@H]1CCCN1C(=O)[C@H](Cc1c[nH]c2ccccc12)NC(=S)Nc1cc(C(F)(F)F)cc(C(F)(F)F)c1 (stereo not given in full)
inactive: HCT-15 colon 40% | SNB-75 CNS 55.1% | SNB-19 CNS 49.7% | U251 CNS 35.9% | PC-3 prostate 20.4% | SK-MEL-5 melanoma 58.1% | UACC-62 melanoma 63.6% | LOX IMVI melanoma 36.1% | SK-MEL-28 melanoma 80.9% | SK-MEL-2 melanoma 67.5% | EKVX NSCLC 49.8% | SN12C renal 65.5% | UO-31 renal 49.7% | TK-10 renal 56.7% | CAKI-1 renal 33.7% | A498 renal 65.4% | CCRF-CEM leukemia 24% | MOLT-4 leukemia 27%

COc1ccc(-c2cn(-c3cccc(C(=O)/C=C/c4cc(OC)c(OC)c(OC)c4)c3)c(=O)[nH]2)cc1OC
inactive: HCT-15 colon 82.1% | SNB-75 CNS 58.2% | SNB-19 CNS 108% | U251 CNS 71.6% | PC-3 prostate 81.5% | SK-MEL-5 melanoma 88.3% | UACC-62 melanoma 73.1% | LOX IMVI melanoma 69.4% | SK-MEL-28 melanoma 98.9% | SK-MEL-2 melanoma 75.3% | EKVX NSCLC 98% | SN12C renal 78.1% | UO-31 renal 68.3% | ACHN renal 81.8% | CAKI-1 renal 96% | A498 renal 90.3% | CCRF-CEM leukemia 34.3% | MOLT-4 leukemia 70.4%

COc1ccc2c(c1)NC1=C(C(=O)OC1)C2c1cc(OC)c2c(c1)OCO2 (stereo not given)
active: SK-MEL-5 melanoma -55.1%
inactive: HCT-15 colon 16.5% | SNB-75 CNS 53.6% | SNB-19 CNS 37.3% | U251 CNS 21.1% | PC-3 prostate 24.3% | UACC-62 melanoma 50.8% | LOX IMVI melanoma 19% | SK-MEL-28 melanoma 66.9% | SK-MEL-2 melanoma 54.6% | EKVX NSCLC 52.2% | SN12C renal 26.4% | UO-31 renal 57.5% | CAKI-1 renal 43.4% | A498 renal 18.5% | CCRF-CEM leukemia 10.1% | MOLT-4 leukemia 11.6%

C=C[C@@H]1C[C@H](O)Cc2c(C)cc(C)cc2N1
active: CCRF-CEM leukemia -19% | MOLT-4 leukemia -46.2%
inactive: HCT-15 colon 101% | SNB-75 CNS 93.6% | SNB-19 CNS 109% | U251 CNS 97.3% | PC-3 prostate 88.6% | SK-MEL-5 melanoma 96.2% | UACC-62 melanoma 98.2% | LOX IMVI melanoma 77.6% | SK-MEL-28 melanoma 102% | SK-MEL-2 melanoma 111% | EKVX NSCLC 86.9% | SN12C renal 95.9% | UO-31 renal 96% | TK-10 renal 85.8% | ACHN renal 103% | CAKI-1 renal 97.2% | A498 renal 89.9%

CNc1ccc(Br)c2c1C(=O)c1ccccc1C2=O
inactive: HCT-15 colon 98.2% | SNB-75 CNS 96.7% | SNB-19 CNS 110% | U251 CNS 103% | PC-3 prostate 94.5% | SK-MEL-5 melanoma 110% | UACC-62 melanoma 95.8% | LOX IMVI melanoma 102% | SK-MEL-28 melanoma 115% | SK-MEL-2 melanoma 129% | EKVX NSCLC 115% | SN12C renal 102% | UO-31 renal 86.1% | ACHN renal 104% | CAKI-1 renal 100% | A498 renal 93.3% | CCRF-CEM leukemia 86.1% | MOLT-4 leukemia 94.7%
